# Article PMC5540273 (PLoS ONE, 2017)
# Legend:
# Settings in all cases: concentration: 1 μM, replicates: in singlicate; n = 1
# [1] = system: MST1R
# [2] = system: T1, MST1
# T1 construct: gene STK4
# [3] = system: T2, MST2
# T2 construct: gene STK3
# [4] = system: T3, MST3
# T3 construct: gene STK24
# [5] = system: MST4
# [6] = system: MTOR
# [7] = system: MUSK
# [8] = system: MYLK2
# [9] = system: MYLK4
# [10] = system: MYLK
# 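Also: KINOMEscan kinase panel screen.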
SMILES,%Inh [1] [%],%Inh [2] [%],%Inh [3] [%],%Inh [4] [%],%Inh [5] [%],%Inh [6] [%],%Inh [7] [%],%Inh [8] [%],%Inh [9] [%],%Inh [10] [%]
Cc1c(Cn2c3ccccc3n3c(=O)cc(N4CCOCC4)nc23)cccc1C(F)(F)F [GSK2306394],0,15,12,2,0,3,6,17,0,2
Cc1ccc(-c2nc(Nc3ccncc3)c3ccccc3n2)s1 [GSK189015],37,6,21,11,5,10,17,26,7,19
COC(=O)c1cccc(NC(=O)NC2CCN(c3ccnc(Nc4ccc(F)cc4)n3)C2)c1 (centres unmarked) [GSK1379725],39,0,0,0,0,7,0,0,0,0
CNc1cc(-c2ccc3c(N)n[nH]c3c2)nc(N)n1 [GSK2224810],27,0,0,24,0,0,0,64,56,10
COc1ccc(CSc2nnc(-c3ccc4c(c3)CCO4)o2)cc1,13,0,0,0,0,0,0,0,3,0
COc1ccc(CSc2nnc(-c3ccc4nccn4c3)o2)cc1C(F)(F)F,0,0,0,15,7,0,9,8,21,0
Fc1ccc(-c2nn3cccc(F)c3c2-c2ccncc2)cc1 [GW475620],18,30,0,0,0,20,11,0,0,14
COc1cccc(C2=C(Nc3cc(Cl)c(O)c(Cl)c3)C(=O)NC2=O)c1 [SB-390767],13,100,29,0,0,44,5,10,9,0
CNC(=O)c1ccc(C)c(-n2c(C)cc(OCc3ccc(F)cc3F)c(Br)c2=O)c1,0,0,0,0,0,33,6,9,3,0
COc1cccc(NC(=O)Nc2ccc(C)c(-c3ccc(C(=O)Nc4ccncc4)cc3)c2)c1 [GSK1398474],57,18,0,10,0,0,1,4,3,31
O=C1NC(=O)C(c2ccc(Cl)cc2)=C1Nc1cccc(Cl)c1 [SB-317651],9,6,43,13,0,8,7,30,0,0
COC(=O)C(NC(=O)NC1CCN(c2ccnc(Nc3ccc(F)cc3)n2)C1)c1ccccc1 (centres unmarked) [GSK1379712],35,0,28,3,0,31,12,10,13,12
Nc1cccc(-c2ccc3c(N)n[nH]c3c2)n1 [GSK2192730],33,0,21,9,0,15,4,90,72,34
Cn1cnc2c(N)ncnc21 [SKF-97623],0,0,24,0,0,4,0,0,0,0
O=c1cc(N2CCOCC2)nc2n(Cc3ccccc3F)ccn12 [GSK2297428],26,8,0,0,0,13,0,0,0,12
NS(=O)(=O)c1cccc(N/C=C2\C(=O)Nc3ccc(S(=O)(=O)Cc4c(Cl)cccc4Cl)cc32)c1 [GSK398099],17,0,1,0,0,11,7,0,1,18
COc1cc2ncnc(Nc3cccc(Br)c3)c2cc1OC.Cl [GI230329],30,0,0,1,0,0,0,7,5,0
Fc1ccc(-c2nc[nH]c2-c2ccncc2)cc1 [SB-217360],0,13,0,0,0,4,0,0,0,3
COC(=O)C(Cc1ccccc1)NC(=O)NC1CCN(c2ccnc(Nc3ccc(F)cc3)n2)C1 (centres unmarked) [GSK1379714],39,5,0,3,0,33,8,0,13,11
CC(=O)c1cccc(NC(=O)NC2CCN(c3ccnc(Nc4ccc(F)cc4)n3)C2)c1 (centres unmarked) [GSK1379710],31,0,22,3,0,21,8,0,21,11
CCc1ccc(-c2ccc3c(c2)-c2n[nH]cc2S(=O)(=O)N3C)cc1,0,8,0,0,0,0,0,0,0,0
O=C(Nc1n[nH]c2cc(-c3ccsc3)ccc12)C1CC1 [SB-732932],22,0,34,16,27,0,11,97.1,22,24
CC(=O)c1c(C)c2cnc(Nc3ccn(C)n3)nc2n(C2CCCC2)c1=O,4,2,0,10,0,14,0,0,0,0

SMILES,%Inh [1] [%],%Inh [2] [%],%Inh [3] [%],%Inh [4] [%],%Inh [5] [%],%Inh [6] [%],%Inh [7] [%],%Inh [8] [%],%Inh [9] [%],%Inh [10] [%]
CCn1c(-c2c(N)noc2C)nc2cnccc21 [SB-737856],3,15,0,0,0,28,6,7,9,6
CC(C)c1ccc(O)cc1Nc1ccnc2ccc(C(F)(F)F)cc12 [GW482059],0,0,0,0,0,6,3,3,0,3
Cl.Cl.Cl.N#Cc1ccc(CCNc2nccc(-c3cccc(CN4CCNCC4)c3)n2)cc1 [GSK2137462],37,0,0,18,0,0,14,12,38,35
Cc1cccc2c(-c3ccncn3)c(-c3ccc(F)cc3)nn12 [GW515532],26,7,0,15,0,9,12,0,0,0
CCCCc1nn2ncccc2c1-c1ccnc(NC2CC2)n1 [GW684374],38,0,15,0,0,5,19,0,52,0
Cc1ccc(NC(=O)Nc2ccc(Cl)cc2)cc1-c1ccc(C(=O)Nc2ccncc2)cc1 [GSK1398472],20,8,0,0,0,18,11,0,0,2
Nc1nccc(-c2c(-c3ccc(F)cc3)ncn2C2CCN(Cc3ccccc3)CC2)n1 [SB-219980],0,17,8,0,0,23,0,0,0,0
CNc1nc(-c2ccc3c(N)n[nH]c3c2)cc(N2C[C@@H](C(=O)Nc3ccccc3)CC[C@H]2C)n1 [GSK2298859],26,0,0,0,4,3,0,9,0,11
CS(=O)(=O)CCNCc1nc(-c2ccc3ncnc(Nc4ccc(OCc5ccccc5)c(Cl)c4)c3c2)cs1.Cl [GW582764],14,0,0,0,0,8,0,3,0,0
CS(=O)(=O)Cc1ccc(Nc2nccc(-c3c(-c4cccc(NC(=O)C5CCCCC5)c4)nn4ncccc34)n2)cc1 [GSK350559],11,11,44,3,23,18,0,0,0,31
COc1ccc2cc(-c3nc(-c4ccccc4C(C)C)[nH]c3-c3ccncc3)ccc2c1 [SB-660566],42,7,58,0,0,31,18,15,4,0
Fc1ccc(-c2nc3n(c2-c2ccncc2)CCS3)cc1 [GI98581],39,29,25,0,0,12,15,14,0,12
CS(=O)(=O)CCNCc1nc(-c2ccc3ncnc(Nc4ccc5c(cnn5Cc5ccccc5)c4)c3c2)cs1.Cl.Cl [GW569716],10,3,0,0,0,17,0,0,10,0
O=C(Nc1n[nH]c2nc(-c3cccs3)c(Br)cc12)C1CCCC1 [SB-743341],17,0,51,0,2,12,37,97.7,17,24
FC(F)(F)c1ccccc1-c1cc(-c2c[nH]nc2-c2ccccn2)ccn1 [GW679396],13,4,0,5,0,0,0,26,0,8
Cc1nccc(-c2c(-c3ccc(F)cc3)ncn2CCCN2CCOCC2)n1.Cl [SB-282975],0,7,5,0,5,21,0,6,0,30
Cc1c(Cn2c(C)c(C)n3c(=O)cc(N4CCOCC4)nc23)cccc1C(F)(F)F [GSK2328680],12,2,0,6,0,32,45,7,0,14
COc1ccc(CSc2nnc(-c3ccc4ncsc4c3)o2)cc1C(F)(F)F,0,0,0,0,0,8,1,16,1,0
CNCc1ccc2nc(NC(=O)c3ccc(C(C)(C)C)cc3)cn2c1,18,16,25,7,24,2,0,7,1,24
Cc1ccccc1-c1cc(-c2c[nH]nc2-c2ccccn2)ccn1 [GW680061],12,0,0,0,10,30,10,0,0,1
Cn1cncc1-c1cc2c(Nc3ccc(OCc4ccccc4)cc3)ncnc2cn1 [GW281179],49,0,0,0,0,3,12,10,0,9
Cc1cnc(N)c(/C=C/c2cncc(C(=O)NCCc3ccc(Cl)cc3Cl)c2)c1.Cl [GSK190937],29,0,0,5,0,6,0,0,62,20
COc1cccc(CNC(=O)NC2CCN(c3ccnc(Nc4ccc(F)cc4)n3)C2)c1 (centres unmarked) [GSK1379723],44,11,0,0,0,15,7,0,0,0

SMILES,%Inh [1] [%],%Inh [2] [%],%Inh [3] [%],%Inh [4] [%],%Inh [5] [%],%Inh [6] [%],%Inh [7] [%],%Inh [8] [%],%Inh [9] [%],%Inh [10] [%]
COc1ccc(Nc2nccc(N3CCC(NC(=O)c4cc5ccccc5s4)C3)n2)cc1 (centres unmarked) [GSK1379738],27,0,0,0,0,15,0,0,3,11
Nc1ncnc2occ(-c3ccc4c(c3)CCN4C(=O)Cc3cc(F)ccc3F)c12 [GSK2645446],11,21,0,13,0,3,3,27,7,9
Cn1cncc1C(=O)NC1CCN(c2ccnc(Nc3ccc(F)cc3)n2)C1 (centres unmarked) [GSK1379717],34,0,34,0,0,0,0,1,0,0
COC(=O)c1cccc(NC(=O)NC2CCN(c3ccnc(Nc4ccc(OC)cc4)n3)C2)c1 (centres unmarked) [GSK1379746],42,0,10,0,0,19,0,4,0,0
CC(C)c1cc(-c2ccc3c(N)n[nH]c3c2)nc(N)n1 [GSK2250882],3,0,0,8,0,11,0,23,39,26
COc1ccc(Nc2nccc(-c3ccc(NC(=O)c4cc5cc(F)ccc5[nH]4)cc3)n2)cc1 [GSK1229496],7,0,0,0,0,20,0,0,28,6
CNc1nc(-c2ccc3c(N)n[nH]c3c2)cc(N2C[C@@H](C(=O)NC3CCCCC3)OC[C@H]2C)n1 [GSK2375584],30,0,0,18,0,0,16,0,0,18
O=C(Nc1n[nH]c2nc(-c3ccco3)c(Br)cc12)C1CCN(Cc2ccccc2)C1.O=C(O)[C@H](O)[C@@H](O)C(=O)O (centres unmarked) [SB-742034],7,0,46,13,9,0,0,89,25,3
CC[C@@H]1CO[C@H](C(=O)Nc2ccccc2)CN1c1cc(-c2ccc3c(N)n[nH]c3c2)nc(NC)n1 [GSK2376236],26,0,10,0,0,9,2,8,10,22
O=c1cc(N2CCOCC2)nc2n(Cc3cccc(Cl)c3Cl)c3ccccc3n12 [GSK2299009],44,39,9,6,0,19,39,17,13,31
c1ccc(-c2ccnc3[nH]ccc23)cc1 [SB-693578],9,3,4,0,0,29,0,0,0,12
O=C1NC(=O)C(c2ccc(Cl)cc2)=C1Nc1ccc(O)cc1 [SB-340867],0,0,0,0,0,0,0,0,3,11
COc1ccc(Nc2nccc(N3CCC(NC(=O)C(C)c4ccc(Cl)cc4)C3)n2)cc1 (centres unmarked) [GSK1379735],39,44,26,0,3,26,24,3,2,11
CSc1ccc(-c2nc3n(c2-c2ccncc2)CCC3)cc1 [SKF-105561],0,0,9,0,20,0,0,3,0,0
Cc1ccc(NC(=O)c2ccc(Cl)cc2)cc1-c1ccc(C(=O)Nc2ccncc2)cc1 [GSK1398467],28,9,0,4,0,0,2,0,0,2
Cc1ccc(NC(=O)Nc2ccc(Cl)c(C(F)(F)F)c2)cc1-c1ccc(C(=O)Nc2ccncc2)cc1 [GSK1398470],38,9,0,13,0,16,10,0,2,24
CC(=O)c1c(C)c2cnc(Nc3ccc(N4CCNCC4)cn3)nc2n(C2CCCC2)c1=O,6,0,0,5,0,55,8,6,0,9
Cc1ccccc1Cn1ccn2c(=O)cc(N3CCOCC3)nc12 [GSK2269905],17,0,0,0,0,9,2,8,0,0
O=C(Nc1n[nH]c2nc(-c3cccs3)c(Br)cc12)C1CC1 [SB-735297],0,3,4,0,5,0,0,99.4,29,29
COc1ccc(Nc2nccc(NCCNC(=O)Nc3cc(C)ccc3C)n2)cc1 [GSK1379899],15,8,0,0,0,0,0,14,0,0
Cc1ccc(NC(=O)Nc2ccccc2F)cc1-c1ccc(C(=O)Nc2ccncc2)cc1 [GSK1398477],33,22,7,0,0,11,31,19,7,23
CCn1c(-c2ccccc2)nc2cnccc21 [SB-733416],11,27,6,0,0,31,16,0,2,0
